Reference: ChEMBL document CHEMBL3988442, “University of Dundee, Small-Polar-MMV Screening Library” (2021)
For part of these data: Measured potencies and affinities stand elsewhere.

Tests used:
Parameters in all cases: scale not given: direction of the effect not stated beside the values
[1] = biological target: Protein translocase subunit SecA (Escherichia coli (strain K12)) (UniProt P10408); assay: Assay to Identify E. coli SecA ATPase Inhibitors; assay type: functional; settings: 30 µM
[2] = biological target: T1, Ubiquitin-activating enzyme e1, putative (Leishmania donovani (strain BPK282A1)) (UniProt E9BSI1); assay: Leishmania donovani Ubiquitin Activating Enzyme (LdE1); assay type: functional; settings: 30 µM
T1 sequence (whole entry): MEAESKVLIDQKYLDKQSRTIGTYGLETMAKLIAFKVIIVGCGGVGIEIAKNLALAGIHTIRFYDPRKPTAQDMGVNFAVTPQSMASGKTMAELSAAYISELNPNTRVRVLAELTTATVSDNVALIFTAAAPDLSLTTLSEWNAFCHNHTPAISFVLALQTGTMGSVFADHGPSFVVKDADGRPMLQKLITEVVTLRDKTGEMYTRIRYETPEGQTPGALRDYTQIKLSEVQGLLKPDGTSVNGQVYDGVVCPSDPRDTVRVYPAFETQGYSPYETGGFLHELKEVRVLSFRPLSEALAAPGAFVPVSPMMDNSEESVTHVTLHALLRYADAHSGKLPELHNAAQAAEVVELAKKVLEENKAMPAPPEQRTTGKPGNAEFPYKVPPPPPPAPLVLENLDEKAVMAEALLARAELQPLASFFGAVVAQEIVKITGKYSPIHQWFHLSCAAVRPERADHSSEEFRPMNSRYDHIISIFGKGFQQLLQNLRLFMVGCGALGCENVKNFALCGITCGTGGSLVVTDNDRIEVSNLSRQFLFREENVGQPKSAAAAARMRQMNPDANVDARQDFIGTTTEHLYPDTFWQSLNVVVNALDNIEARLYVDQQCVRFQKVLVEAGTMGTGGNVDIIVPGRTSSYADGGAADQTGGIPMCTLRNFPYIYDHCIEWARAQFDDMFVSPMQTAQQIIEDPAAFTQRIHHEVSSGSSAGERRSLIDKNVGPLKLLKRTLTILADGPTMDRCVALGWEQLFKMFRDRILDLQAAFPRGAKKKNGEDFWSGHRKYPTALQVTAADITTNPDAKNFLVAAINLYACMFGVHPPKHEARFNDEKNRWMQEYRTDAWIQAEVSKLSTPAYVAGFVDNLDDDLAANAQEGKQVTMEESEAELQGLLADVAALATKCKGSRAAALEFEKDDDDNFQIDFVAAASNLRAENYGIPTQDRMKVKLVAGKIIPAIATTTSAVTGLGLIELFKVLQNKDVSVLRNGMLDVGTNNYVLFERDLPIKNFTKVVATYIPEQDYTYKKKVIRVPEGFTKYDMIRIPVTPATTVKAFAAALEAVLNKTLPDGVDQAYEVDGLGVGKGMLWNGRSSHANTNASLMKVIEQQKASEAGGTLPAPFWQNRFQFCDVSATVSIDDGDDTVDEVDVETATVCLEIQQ

[3] = biological target: Sialic acid-binding Ig-like lectin 9 (Homo sapiens) (UniProt Q9Y336); assay: Hs-Siglec9 ALPHAscreen SOP 20170721; settings: 10 µM
Sequence of Sialic acid-binding Ig-like lectin 9 (Homo sapiens) (Q9Y336 whole entry): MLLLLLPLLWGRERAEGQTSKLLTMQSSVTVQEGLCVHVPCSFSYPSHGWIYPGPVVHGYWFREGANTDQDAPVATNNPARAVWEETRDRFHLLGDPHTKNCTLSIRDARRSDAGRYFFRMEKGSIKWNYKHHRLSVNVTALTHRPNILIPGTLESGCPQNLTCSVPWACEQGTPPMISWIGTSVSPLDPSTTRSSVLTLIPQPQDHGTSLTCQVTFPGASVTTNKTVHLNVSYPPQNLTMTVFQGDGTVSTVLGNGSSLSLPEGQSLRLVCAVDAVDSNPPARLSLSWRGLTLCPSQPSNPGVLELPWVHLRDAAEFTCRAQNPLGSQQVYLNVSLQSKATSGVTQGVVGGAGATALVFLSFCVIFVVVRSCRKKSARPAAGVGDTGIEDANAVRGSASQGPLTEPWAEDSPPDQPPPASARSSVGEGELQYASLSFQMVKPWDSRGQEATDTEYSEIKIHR

Trypanosoma cruzi = assay: Trypanosoma cruzi phosphomannomutase and mannose-1-phosphate guanylyltransferase assay; assay type: functional; settings: 10 µM
[4] = biological target: T2, Arginase-2, mitochondrial (Homo sapiens) (UniProt P78540); assay: in vitro enzyme assay to detect the production of urea directly proportional to the activity of Arginase II; assay type: functional; settings: 33.3 µM; also: in the data most compounds retested in dose-response had high values
T2 sequence (whole entry): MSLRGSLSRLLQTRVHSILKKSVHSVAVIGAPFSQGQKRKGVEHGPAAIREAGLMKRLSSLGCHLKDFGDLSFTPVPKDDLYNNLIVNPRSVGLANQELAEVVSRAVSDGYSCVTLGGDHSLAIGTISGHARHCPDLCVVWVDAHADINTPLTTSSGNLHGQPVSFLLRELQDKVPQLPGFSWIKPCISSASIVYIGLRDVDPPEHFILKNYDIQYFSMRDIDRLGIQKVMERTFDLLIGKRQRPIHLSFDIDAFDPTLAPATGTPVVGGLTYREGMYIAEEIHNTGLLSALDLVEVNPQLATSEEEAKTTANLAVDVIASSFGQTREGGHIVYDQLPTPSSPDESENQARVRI

[5] = biological target: T3, Proteasome subunit beta (Trypanosoma cruzi) (UniProt O96673); assay: Trypanosoma cruzi proteasome chymotrypsin-like activity (TcProtChymo) assay.; also: in the data most compounds retested in dose-response had high values; assay type: functional; settings: 9.37 µM
T3 sequence (whole entry): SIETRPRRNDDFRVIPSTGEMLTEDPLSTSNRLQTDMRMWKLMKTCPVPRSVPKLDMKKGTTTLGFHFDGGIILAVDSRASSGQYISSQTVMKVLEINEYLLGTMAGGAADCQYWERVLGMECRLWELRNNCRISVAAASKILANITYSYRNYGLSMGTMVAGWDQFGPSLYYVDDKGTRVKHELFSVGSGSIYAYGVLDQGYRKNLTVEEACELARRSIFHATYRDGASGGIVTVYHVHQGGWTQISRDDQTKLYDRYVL

Homo sapiens = species: Homo sapiens; assay: To identify inhibition of the IFN signalling (Jak-Stat) pathway via expression of an eGFP reporter gene under the control of an IFN-stimulated response element (ISRE) containing MxA promoter.; assay type: functional; settings: 30 µM
[6] = biological target: T4, Tyrosyl-tRNA synthetase, putative (Trypanosoma cruzi (strain CL Brener)) (UniProt Q4DSP6); assay: Trypanosoma cruzi tyrosyl tRNA synthetase (TcYRS) _High Tyrosine SOP; assay type: functional; settings: 30 µM; also: in the data most compounds retested in dose-response had high values
T4 sequence (whole entry): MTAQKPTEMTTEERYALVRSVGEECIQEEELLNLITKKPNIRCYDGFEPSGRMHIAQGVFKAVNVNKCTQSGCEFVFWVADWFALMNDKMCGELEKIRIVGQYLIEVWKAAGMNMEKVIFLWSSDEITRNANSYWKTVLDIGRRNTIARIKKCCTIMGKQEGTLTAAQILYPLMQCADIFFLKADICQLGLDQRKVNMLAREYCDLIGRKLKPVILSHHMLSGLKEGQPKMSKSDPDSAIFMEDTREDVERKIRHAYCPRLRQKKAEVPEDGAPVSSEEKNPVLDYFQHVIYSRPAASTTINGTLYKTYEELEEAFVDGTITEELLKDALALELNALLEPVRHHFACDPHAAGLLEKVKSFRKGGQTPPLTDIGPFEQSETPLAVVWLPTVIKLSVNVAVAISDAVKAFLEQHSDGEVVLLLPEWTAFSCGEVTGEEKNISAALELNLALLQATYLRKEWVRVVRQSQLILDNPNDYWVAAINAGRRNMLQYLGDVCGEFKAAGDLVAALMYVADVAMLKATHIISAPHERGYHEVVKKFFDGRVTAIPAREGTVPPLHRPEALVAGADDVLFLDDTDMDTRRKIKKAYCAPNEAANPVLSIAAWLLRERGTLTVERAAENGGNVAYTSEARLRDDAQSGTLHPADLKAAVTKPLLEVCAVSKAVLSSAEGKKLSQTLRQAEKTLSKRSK

[7] = biological target: T4, Tyrosyl-tRNA synthetase, putative (Trypanosoma cruzi (strain CL Brener)); assay: Trypanosoma cruzi tyrosyl tRNA synthetase (TcYRS) SOP; assay type: functional; settings: 30 µM
[8] = biological target: Chromo domain-containing protein 1 (Saccharomyces cerevisiae (strain ATCC 204508 / S288c) (Baker's yeast)) (UniProt P32657); assay: ScCHD-1 Enzyme Inhibition Assay; assay type: functional; settings: 30 µM; also: in the data most compounds retested in dose-response had high values
Sequence of Chromo domain-containing protein 1 (Saccharomyces cerevisiae (strain ATCC 204508 / S288c) (Baker's yeast)) (P32657 whole entry, the tested form may be a part): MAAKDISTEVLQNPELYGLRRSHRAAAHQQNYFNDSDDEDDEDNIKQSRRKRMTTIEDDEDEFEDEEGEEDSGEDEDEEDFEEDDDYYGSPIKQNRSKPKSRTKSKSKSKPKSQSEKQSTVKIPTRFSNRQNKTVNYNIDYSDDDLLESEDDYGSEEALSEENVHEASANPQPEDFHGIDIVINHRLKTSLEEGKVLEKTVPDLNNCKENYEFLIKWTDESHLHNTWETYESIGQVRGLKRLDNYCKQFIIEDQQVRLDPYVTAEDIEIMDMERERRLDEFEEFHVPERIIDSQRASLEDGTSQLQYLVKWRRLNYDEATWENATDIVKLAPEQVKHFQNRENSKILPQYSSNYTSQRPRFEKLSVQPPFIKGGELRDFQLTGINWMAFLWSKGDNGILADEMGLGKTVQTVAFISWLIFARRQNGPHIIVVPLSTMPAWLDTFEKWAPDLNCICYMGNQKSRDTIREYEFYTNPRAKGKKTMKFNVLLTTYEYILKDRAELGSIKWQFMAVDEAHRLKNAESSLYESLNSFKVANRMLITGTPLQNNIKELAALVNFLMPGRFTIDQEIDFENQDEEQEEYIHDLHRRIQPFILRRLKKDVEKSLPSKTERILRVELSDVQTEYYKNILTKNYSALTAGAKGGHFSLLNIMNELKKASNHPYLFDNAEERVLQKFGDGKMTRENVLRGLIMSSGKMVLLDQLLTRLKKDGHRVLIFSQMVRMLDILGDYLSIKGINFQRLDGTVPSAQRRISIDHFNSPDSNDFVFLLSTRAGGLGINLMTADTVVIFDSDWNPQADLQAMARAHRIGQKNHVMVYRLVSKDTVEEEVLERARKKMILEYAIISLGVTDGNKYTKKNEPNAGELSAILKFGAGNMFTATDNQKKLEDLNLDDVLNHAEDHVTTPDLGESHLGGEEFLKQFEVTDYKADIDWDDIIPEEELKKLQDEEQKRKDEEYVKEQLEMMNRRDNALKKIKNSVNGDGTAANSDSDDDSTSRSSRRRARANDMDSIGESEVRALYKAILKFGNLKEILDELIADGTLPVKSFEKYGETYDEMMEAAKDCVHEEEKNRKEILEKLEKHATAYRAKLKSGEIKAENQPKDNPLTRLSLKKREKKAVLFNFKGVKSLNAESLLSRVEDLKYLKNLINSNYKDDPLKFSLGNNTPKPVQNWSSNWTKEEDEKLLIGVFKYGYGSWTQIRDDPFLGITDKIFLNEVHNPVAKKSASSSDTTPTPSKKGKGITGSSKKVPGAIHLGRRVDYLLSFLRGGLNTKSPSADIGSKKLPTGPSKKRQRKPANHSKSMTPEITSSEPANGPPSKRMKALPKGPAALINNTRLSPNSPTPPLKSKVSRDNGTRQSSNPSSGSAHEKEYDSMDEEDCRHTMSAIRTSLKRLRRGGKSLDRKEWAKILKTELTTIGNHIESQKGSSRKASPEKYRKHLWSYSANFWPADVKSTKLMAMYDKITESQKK

Sequence of Protein translocase subunit SecA (Escherichia coli (strain K12)) (P10408 whole entry): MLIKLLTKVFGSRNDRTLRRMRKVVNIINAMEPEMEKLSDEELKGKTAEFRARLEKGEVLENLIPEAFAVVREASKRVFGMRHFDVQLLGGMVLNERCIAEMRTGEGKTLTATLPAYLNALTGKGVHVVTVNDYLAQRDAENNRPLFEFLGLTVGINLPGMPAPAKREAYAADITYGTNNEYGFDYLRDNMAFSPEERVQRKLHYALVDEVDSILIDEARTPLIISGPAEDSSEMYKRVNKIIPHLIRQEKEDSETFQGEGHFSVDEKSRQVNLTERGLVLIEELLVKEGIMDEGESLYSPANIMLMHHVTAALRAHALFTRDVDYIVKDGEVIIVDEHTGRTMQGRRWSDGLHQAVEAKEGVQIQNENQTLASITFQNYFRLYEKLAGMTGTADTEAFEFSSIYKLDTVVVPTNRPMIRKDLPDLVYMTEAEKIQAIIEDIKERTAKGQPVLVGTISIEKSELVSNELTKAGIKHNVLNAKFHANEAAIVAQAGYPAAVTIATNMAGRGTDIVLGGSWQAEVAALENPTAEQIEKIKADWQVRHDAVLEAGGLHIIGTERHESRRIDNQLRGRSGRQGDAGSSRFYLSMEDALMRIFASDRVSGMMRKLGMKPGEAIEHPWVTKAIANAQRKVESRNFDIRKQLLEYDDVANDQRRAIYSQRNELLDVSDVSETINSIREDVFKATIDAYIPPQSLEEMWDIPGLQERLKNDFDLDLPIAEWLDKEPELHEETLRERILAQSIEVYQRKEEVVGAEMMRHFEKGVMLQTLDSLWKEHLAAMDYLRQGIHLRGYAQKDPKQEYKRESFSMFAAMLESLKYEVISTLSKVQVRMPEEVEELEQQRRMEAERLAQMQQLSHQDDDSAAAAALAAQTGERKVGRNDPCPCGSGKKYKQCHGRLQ

| SMILES | Percent Effect [1] [%] | Percent Effect [2] [%] | Percent Effect [3] [%] | Percent Effect (Trypanosoma cruzi) [%] | Percent Effect [4] [%] | Percent Effect [5] [%] | Percent Effect (Homo sapiens) [%] | Percent Effect [6] [%] | Percent Effect [7] [%] | Percent Effect [8] [%] |
| --- | --- | --- | --- | --- | --- | --- | --- | --- | --- | --- |
| CC(C)(N)C(=O)N1CCCC1c1cncc(Oc2ccc(F)cc2)n1 (stereo not given) | -4.32 | 17.3 | 10.6 | 0.789 | -0.443 | 1.31 | -1.85 | 6.35 | 15 | -24.2 |
| CCOc1ccccc1C(=O)N1CCCC1c1ncc2c(n1)CCNC2 (stereo not given) | -5.15 | 4 | -1.2 | -5.72 | -4.42 | 7.06 | 10.5 | -6.35 | -2.5 | -31.8 |
| COc1cccc(OC)c1CN1CCC2(CC(Nc3ccncn3)C2)C1 (stereo not given) | -0.631 | 1.33 | 2.05 | -4.93 | 1.77 | 3.61 | 11.6 | 5.29 | 5 | -14 |
| Cc1nn(C)c(N(C)C)c1CNCc1ccc(OCC(N)=O)cc1 | -3.65 | 8 | 0.758 | -2.61 | -1.33 | 13.2 | -6 | 5.79 | 7.69 | -13.9 |
| Cc1ccn(CCC(=O)N2CCOC(c3nc(-c4cccs4)no3)C2)n1 (stereo not given) | 1.88 | 9.33 | 1.5 | -5.52 | 4.42 | 8.7 | 7.42 | 2.12 | 10 | -26.2 |
| Cc1nnc(NC(=O)CN2CCCC(Cn3cncn3)C2)s1 (stereo not given) | -3.75 | 10.7 | 7.25 | 1.41 | 6.21 | 12.3 | -17.8 | 5.79 | 10.3 | -8.83 |
| Cc1[nH]ncc1C(=O)N1CCN(CC(O)C(C)(C)C)CC1 (stereo not given) | -2.19 | 17.9 | -6.77 | 7.23 | -2.46 | 8.79 | -1.39 | 6.22 | 20.5 | -6.95 |
| Cn1ccnc1CN1CCN(Cc2noc(-c3ccccc3)n2)CC1 | -3.61 | 10.7 | -0.35 | -6.02 | 3.99 | 7.55 | 13.5 | 3.68 | 7.69 | -9.67 |
| Cc1nc(-c2ccc(C(=O)O)cc2)cc(C2CCN(C(C)C)C2)n1 (stereo not given) | -2.82 | 12 | -4.91 | -1.18 | 4.87 | 10.7 | 8.94 | 5.29 | 15 | -22.5 |
| Cc1cc2cc(C(=O)N3CC[C@H](O)[C@]4(CCCO4)C3)ccc2o1 | -4.25 | 17.3 | 3.44 | 2.17 | -3.1 | 8.37 | -3.08 | 6.35 | 12.5 | -20.9 |
| Cc1cc(OCC(=O)NS(=O)(=O)c2c(C)noc2C)ccc1Cl | -0.396 | -5.13 | 2.29 | 4.79 | 0 | 1.28 | 18.7 | -5.26 | -1.21 | 0.575 |
| CCN(CC1CCOC1)C(=O)Nc1ccc(OC)nc1 (stereo not given) | -0.796 | 17.9 | -22.4 | 2.35 | 2.46 | 18.2 | 15.6 | 2.39 | 22.9 | -7.72 |
| CC(NC(=O)N1CCN(c2ccccc2)CC1)c1nncn1C (stereo not given) | 1.88 | 10.7 | -3.63 | -2.81 | 7.54 | 11.4 | 13.4 | 3.68 | 5.13 | -13.8 |
| O=C1CC2(CCCCN2C(=O)c2ccsc2)CN1CC1CC1 (stereo not given) | -4.46 | 11.7 | 1.96 | 2.44 | 4.57 | 0.429 | -8.36 | 8.7 | 15 | -4.62 |
| Cc1cnc(CN(C)C2CCN(Cc3nc4ccccc4n3C)C2)o1 (stereo not given) | -2.3 | 16 | -6.81 | 3.21 | -4.43 | 22.6 | -0.979 | 14.2 | 17.9 | -12.5 |
| CN(Cc1nnc(-c2ccco2)o1)C1CCCN(c2cccnn2)C1 (stereo not given) | 2.65 | 10.3 | -14.4 | -2.91 | -0.82 | 28.4 | 30.2 | 3.35 | 8.43 | 1.33 |
| CN(Cc1noc(C2CC2)n1)C1CCN(Cc2nnc(C3CC3)o2)C1 (stereo not given) | 4.16 | 15.6 | -1.39 | -6.16 | 1.02 | 17.4 | 20.4 | 6.86 | 16.5 | -8.04 |
| NC(=O)c1cc(C2CCCN(CCc3ccccn3)C2)n[nH]1 (stereo not given) | -0.145 | -12.8 | -3.53 | 3.29 | 4.1 | -3.67 | 2.63 | 3.35 | -1.21 | -1.37 |
| CC(C)(C)c1cn2nc(N3CCC[C@@H]3CO)sc2n1 | -2.65 | 10.3 | -1.69 | -0.282 | 2.87 | 6.57 | 2.26 | 2.39 | 13.2 | -0.0525 |
| COc1ccc(C2CC(=O)Nc3c2cnn3C)cc1 (stereo not given) | -6.08 | 2.7 | -3.92 | -9.99 | -5.94 | 8.39 | 39.8 | -0.532 | 4.88 | -3.56 |
| CCO[C@H]1CO[C@@]2(CCCN(S(=O)(=O)c3ccccc3)C2)C1 | -1.1 | 24.7 | -3.22 | -3.02 | 11.3 | 17.7 | 10.2 | 2.63 | 0 | 6.62 |
